SNCA expr inh – Primary qHTS assay for inhibitors of alpha-synuclein gene (SNCA) expression. HEK-293 SNCA-luciferase knock-in, luminescence, 24 h. Potency, µM (titrated, usually from 57.2 µM), inactives show top-dose activity change, negative = inhibition, most hits filed as inhibitors. hit rate 0.17% among 140,000;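 further: plate controls were DMSO cells for no effect and cell-free wells for full effect; nearly all actives have a fitted effect of over 45% in size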
NPR1 antag – Natriuretic polypeptide receptor (hNpr1) antagonism - Primary qHTS. Atrial natriuretic peptide receptor 1 (Homo sapiens), P16066. HEK293 hNpr1 GloSensor cGMP, ANP-stimulated luminescence. Potency, µM (doses to about 46.3 µM), inactives show at the top dose activity change, negative = inhibition, hits mostly inhibitors. hit rate 1.6% among 76,000. AID 1347048, 2019; calls by dose curve; further: nearly all actives have a fitted effect of over 60% in size
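HEK293 cells stably expressing human Npr1 and cGMP GloSensor pGS-40F, loaded 2 h with 2% GloSensor reagent, given compound 30 min at room temperature. Luminescence read before and 20 min after 0.1 nM hNppA.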
3T3 cytotox – Cytotoxic Profiling in NIH 3T3 Cell Line of Diverse Libraries Using Quantitative High-Throughput Screening; NIH 3T3 viability, CellTiter-Glo ATP luminescence, 48-72 h; Potency, µM (highest dose often 96.7 µM), without a hit: top-dose activity change, negative = cytotoxicity, actives largely listed as inhibitors; hit rate 4.3% among 94,000; further: nearly all actives have a fitted effect of over 55% in size
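NIH 3T3 cells at 400 cells/well received 23 nL of compound by pintool and were incubated 48 or 72 h at 37 °C. Viability was read as ATP-coupled CellTiter-Glo luminescence.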
Luciferase inh – Firefly luciferase inhibition profiling of diverse chemical library using quantitative high-throughput screening; Luciferin 4-monooxygenase (Photinus pyralis), P08659; purified P. pyralis luciferase, luminescence, biochemical; Potency, µM (top dose mostly 115 µM), hits mostly inhibitors; hit rate 2.5% among 76,000; further: nearly all actives have a fitted effect of over 65% in size
Target sequence (P08659 whole entry, looked up): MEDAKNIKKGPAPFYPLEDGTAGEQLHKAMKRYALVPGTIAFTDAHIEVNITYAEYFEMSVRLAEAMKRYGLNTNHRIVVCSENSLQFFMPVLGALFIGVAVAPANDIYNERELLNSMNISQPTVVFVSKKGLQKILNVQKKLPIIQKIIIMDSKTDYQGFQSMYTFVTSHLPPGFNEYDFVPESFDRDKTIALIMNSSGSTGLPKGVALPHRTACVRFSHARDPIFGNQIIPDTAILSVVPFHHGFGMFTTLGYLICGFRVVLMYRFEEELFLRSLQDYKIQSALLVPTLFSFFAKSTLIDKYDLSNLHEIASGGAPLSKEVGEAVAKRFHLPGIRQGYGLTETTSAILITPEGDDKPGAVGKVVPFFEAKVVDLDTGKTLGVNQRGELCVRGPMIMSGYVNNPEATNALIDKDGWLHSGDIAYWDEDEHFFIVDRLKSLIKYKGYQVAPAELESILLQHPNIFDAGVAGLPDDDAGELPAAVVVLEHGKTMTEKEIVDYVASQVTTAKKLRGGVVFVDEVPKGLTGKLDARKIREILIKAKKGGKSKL
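Purified 10nM P. pyralis luciferase with 10uM D-luciferin and 10uM ATP in 50mM Tris acetate pH 7.5, 10mM Mg acetate, 0.01% Tween-20, 0.05% BSA. qHTS titration; luminescence read by CCD imager.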
SNCA viab count – GF-AFC viability counterscreen for inhibitors of alpha-synuclein gene (SNCA) expression; HEK-293-SNCA-luc viability, GF-AFC fluorescence, 24 h; Potency, µM (titrated, usually from 57.1 µM), for inactives: top-dose activity change, negative = cytotoxicity, hits mostly cytotoxic; hit rate 0.12% among 150,000; AID 1671193, 2021;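 further: 0% = DMSO-treated cells and -100% = medium-only wells without cells; nearly all actives have a fitted effect of over 30% in size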
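Cytotoxicity counterscreen: after 24 h compound treatment of genome-edited SNCA-luciferase HEK-293 cells, live-cell protease substrate GF-AFC read by fluorescence after 30 min; activity scaled between DMSO (0%) and medium-only (-100%), curves Hill-fitted.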
HEK293 tox – Cytotoxic Profiling in HEK 293 Cell Line of Diverse Libraries Using Quantitative High-Throughput Screening; HEK 293 viability, ATP luminescence (CellTiter-Glo), 48-72 h; Potency, µM (top dose mostly 115 µM), for inactives: at the top dose activity change, negative = cytotoxicity, usual class: inhibitors; hit rate 6.6% among 94,000; AID 1345083, 2018; further: nearly all actives have a fitted effect of over 60% in size
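Read-out: CellTiter-Glo ATP luminescence. Cells: HEK 293, 250 cells/well. Exposure: 48 or 72 hr, 37 degree Celsius.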
Active calls of the source: *; i = inactive; ? = inconclusive; . = no result shown; ! = not active in a repeat; [ ] = remark or other dose. Shown are actives, neighbours in structure and some others; about 7.4% of the full set was active somewhere. Unless noted, the call rests on the fitted dose curve; in most records, active means well fitted curve in the direction sought with a large enough effect; inconclusive means small, poorly fitted or top-dose-only effect, or another doubt; inactive means no such curve, though single readings can be large; an effect the other way counts as inactive or inconclusive. Unless noted, on the % scale 0 is the no-effect control and ±100 the full control effect; potency means the concentration at half of the fitted maximal effect.

SMILES	SNCA expr inh	NPR1 antag	3T3 cytotox	Luciferase inh	SNCA viab count	HEK293 tox
CC(C)C[C@@H]1N[C@H](C(=O)NC2CCC2)Cc2cn(Cc3nccn3C)c3cccc1c23	-26.3%[87.6 µM]	-16.4%[70.6 µM]	79.4µM*	i	-28.1%[87.6 µM]	?
CNC(c1ccccc1)c1ccccc1	17.3%[87.6 µM]	.	i	.	2.4%[87.6 µM]	4.9%[172 µM]
Cn1cc(C(=O)N2CCOc3c(O)cc(-c4csc5ccccc45)cc3C2)cn1	-2.8%	-17.3%	?	i	-16.3%	25.1µM*
O=C(O)c1cccc(CN2CC(COc3ccccc3)C3(C2)CN(c2ccccc2)C3)c1 (stereo not given)	6.9%[87.6 µM]	-3.3%[70.6 µM]	-19.7%[138 µM]	i	3.7%[87.6 µM]	?
CC(C)CNC(=O)c1ccc2nnc(-c3ccoc3)n2c1	16.8%[87.6 µM]	.	-33.5%[138 µM]	.	0.5%[87.6 µM]	-4.5%[172 µM]
COCC(=O)N1CCCN(CCc2ccccc2)c2ccccc21	29.2%	-12.0%	-29.1%	i	-7.7%	35.5µM*
COc1ccccc1-c1ccc(CN2CCCC(c3nc4ccc(F)cc4c(=O)[nH]3)C2)cc1 (stereo not given)	-15.6%	?	39.8µM*!	i	1.6%	35.5µM*!
O=C1c2cnc(-c3cncnc3)nc2OCCN1c1cccc(C(F)(F)F)c1	4.9%[87.6 µM]	-0.5%[70.6 µM]	39.8µM*	i	1.5%[87.6 µM]	-15.2%[172 µM]
CNC(=O)N1CCC(C2CCN(C(=O)Cc3ccc(OC)c(Cl)c3)C2)CC1 (stereo not given)	?	-7.0%	-14.9%	i	6.2%[12.5 µM]	-13.2%
Cc1noc2c(N(C)C)cc(-c3ccsc3)nc12	-2.3%[87.6 µM]	4.9%[70.6 µM]	?	i	-5.2%[87.6 µM]	-26.9%[230 µM]
CCn1ccc(C(=O)NC2CCCN(c3cc(-c4ccc(OC)cc4)[nH]n3)C2)n1 (stereo not given)	18.9%	0.3%	-22.1%	28.2µM*	-12.1%	?
Cc1cc(-c2cc3c(cn2)CN(Cc2ccc(C(F)(F)F)cc2)CCN3)ccn1	40.2%[87.6 µM]	28.2µM*	79.4µM*	63.1µM*	-21.5%[87.6 µM]	63.1µM*
Cn1nccc1-c1cccc(CCOc2cnc3c(ccn3CC(=O)O)c2)c1	0.9%[87.6 µM]	-13.3%[70.6 µM]	44.7µM*	i	3.1%[87.6 µM]	-8.9%[172 µM]
O=C(NCCCc1ccccc1)C1CCN(C(=O)c2ncn3c2COC(c2ccc(F)cc2)C3)CC1 (stereo not given)	4.4%	4.4%	i	?	-3.0%	8.5%
Cc1nn(-c2ccc(C(F)(F)F)cc2)c(C)c1[C@@H]1C=C[C@@H](NC(=O)NC2CCCCC2)C1	1.6%	-20.1%	?	i	1.1%	?
CN(C)Cc1cccc(-c2cc3c(ccn3Cc3ccncc3)c(N3CCOCC3)n2)c1	-5.0%[87.6 µM]	-11.2%[70.6 µM]	39.8µM*	i	-16.1%[87.6 µM]	89.1µM*
Cc1noc2c(NCCCn3ccnc3)cc(-c3cccc(C(F)(F)F)c3)nc12	?	0.4%[70.6 µM]	?	i	-12.5%[87.6 µM]	?
Cn1ccnc1CN1C(=O)CO[C@H]2CN(Cc3ccc(S(C)(=O)=O)cc3)C[C@H]21	14.3%[87.6 µM]	-4.3%[70.6 µM]	-10.5%[174 µM]	i	-8.8%[87.6 µM]	-40.2%[172 µM]
Cc1nn(C)cc1C(=O)N(Cc1cccc(Cl)c1)CC(C)C	21.2%	-1.4%	-16.7%	i	-2.6%	-8.3%
Cn1cc(CN2C[C@@H]3OCC(=O)N[C@@H]3C2)c2ccccc21	1.1%[87.6 µM]	-1.4%[70.6 µM]	112µM*	i	0.0%[87.6 µM]	?
CC(C)=CC(=O)N1CC[C@H](NC(=O)NC2CCCCC2)[C@H]1C(=O)N[C@H](Cc1c[nH]c2ccccc12)C(N)=O	-20.6%	7.3%	-1.3%	i	1.1%	i
COc1cc2ccccc2cc1C(=O)Nc1cccc(-c2nc3cc(C)c(C)cc3o2)c1	29.1%	.	.	.	-3.2%	.
O=C(Nc1ccncn1)[C@@H]1C[C@@H](c2cccc(C(F)(F)F)c2)N(CC2CCOCC2)C1	-27.5%[87.6 µM]	-6.7%[70.6 µM]	?	i	-6.8%[87.6 µM]	79.4µM*
CC(C)C[C@H](CO)NC(=O)C[C@@H]1c2nc(NC(=O)CC(C)(C)C)sc2C[C@@H]2[C@](C)(CO)[C@H](O)CC[C@]21C	-2.9%	-0.2%	-0.7%	i	1.7%	1.5%
O=C(c1ccc(N2CCC(NCC(c3ccccc3)c3ccccc3)CC2)cc1)N1CCCC(O)C1 (stereo not given)	9.1%	-4.3%	?	i	-7.5%	-25.2%
SMILES	SNCA expr inh	NPR1 antag	3T3 cytotox	Luciferase inh	SNCA viab count	HEK293 tox
O=C1NCCCCCCN(C(=O)c2cnccn2)[C@H]2C[C@H](C(=O)N3CCc4ccccc4C3)C[C@@H]12	?	3.7%	-15.8%	i	-24.3%	-18.7%
CCOc1ccc(-c2nc(C3CC(=O)N(c4ccc(Cl)cc4)C3)no2)cc1 (stereo not given)	12.7%	-18.6%	-19.2%	i	-7.9%	-12.3%
O=C(NCCC1=CCCCC1)[C@H]1CN(Cc2ccccc2)C[C@H]1C(=O)O	12.6%	.	0.5%	.	13.1%	i
O=C(Nc1ccc2ncnc(N3CCCCC3)c2c1)c1ccccc1Br	-9.1%	?	?	i	-18.2%	44.7µM*
O=C(NCc1ccccc1)c1nc2c(o1)CCN(CC1CCCC1)CC2	18.4%[87.6 µM]	-3.8%[70.6 µM]	?	i	2.0%[87.6 µM]	?
COC1CCN(C(=O)c2cnc3c(c2)N([S+](=O)([O-])c2cccnc2)CCC3)CC1	17.7%[87.6 µM]	1.6%[70.6 µM]	?	i	2.2%[87.6 µM]	1.7%[172 µM]
Cc1ccc(NC2=N[C@H]3[C@@H](O)[C@H](O)C[C@H](C(=O)N4CCC(C(N)=O)CC4)[C@H]3S2)cc1	27.5%[87.6 µM]	-1.4%[70.6 µM]	1.1%[174 µM]	50.1µM*	9.3%[87.6 µM]	-4.2%[172 µM]
Cc1csc(NC(=O)c2nc3c(o2)CCN(Cc2c(F)cccc2F)CC3)n1	39.4%[87.6 µM]	2.7%[70.6 µM]	?	28.2µM*	-5.9%[87.6 µM]	?
CNC(=O)[C@@H]1C[C@H](n2cc(CNS(=O)(=O)c3ccc(C)cc3F)nn2)CN1	-1.9%	4.0%	i	i	-22.6%	0.2%
Cc1ccc(C2Cn3nnc(C(=O)N4CCC(C(=O)NCc5cccs5)CC4)c3CO2)cc1 (stereo not given)	60.0%	2.9%	2.6%	35.5µM*	-5.3%	4.9%
CCN(CC)C(=O)c1cccc(-c2ccc(OCCn3ccnc3)cc2)c1	1.1%	-25.2%	?	i	-4.7%	44.7µM*
CC(C)c1ccc(CN2C[C@@H]3C(=O)N(Cc4ccc5c(c4)OCO5)C(=O)[C@@H]3C2)cc1	-5.4%	?	?	i	1.8%	?
COc1ccccc1-c1nc2nccc(-c3ccc4c(c3)OCCCO4)n2n1	4.2%	-12.3%	?	?	-16.0%	17.8µM*
CC(=O)N[C@H](C)c1onc(-c2ccc(F)cc2)c1C(=O)O	7.9%[87.6 µM]	0.5%[70.6 µM]	-12.7%[174 µM]	i	2.6%[87.6 µM]	-2.5%[230 µM]

Screens from PubChem.
